From PubChem BioAssay AID1135 (Sanford-Burnham Center for Chemical Genomics, 2008)
Screen size: about 200,000 compounds; about 65 (0.03%) were called active.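 The calls were made as follows: active = over 50% inhibition of tissue-nonspecific alkaline phosphatase at 20 µM in the single-dose screen; inactive = the rest.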 This excerpt belongs to a sample that is enriched for actives.

molecular target: Alkaline phosphatase, tissue-nonspecific isozyme (Homo sapiens) (UniProt P05186); assay: human TNAP enzyme inhibitors, primary screen, biochemical, luminescent, high phosphate acceptor level, uHTS (AID 1135); conditions: purified TNAP, CDP-star luminescence, 1 M DEA; at 20 µM; active compounds read high;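 also: plate controls were DMSO wells for no effect and EDTA-quenched wells as full inhibition for full effect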
Sequence (P05186 whole entry, looked up): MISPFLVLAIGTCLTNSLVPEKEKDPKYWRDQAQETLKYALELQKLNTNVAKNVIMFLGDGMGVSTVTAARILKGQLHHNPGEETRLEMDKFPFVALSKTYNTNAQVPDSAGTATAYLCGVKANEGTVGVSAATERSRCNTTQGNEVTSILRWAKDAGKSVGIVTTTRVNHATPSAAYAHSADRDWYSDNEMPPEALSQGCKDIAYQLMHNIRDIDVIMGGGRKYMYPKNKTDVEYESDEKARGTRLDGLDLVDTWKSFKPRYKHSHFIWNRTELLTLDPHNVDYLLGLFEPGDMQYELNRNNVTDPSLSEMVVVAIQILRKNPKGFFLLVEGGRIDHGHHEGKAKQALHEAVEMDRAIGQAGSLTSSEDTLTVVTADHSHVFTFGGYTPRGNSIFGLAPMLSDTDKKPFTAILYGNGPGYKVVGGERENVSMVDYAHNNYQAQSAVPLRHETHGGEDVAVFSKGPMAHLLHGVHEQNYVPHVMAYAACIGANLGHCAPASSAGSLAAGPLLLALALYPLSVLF

inhibition, inactive:
CCC(=O)Nc1c(C)n[nH]c1C -6.7%
COc1ccc(N2C(=O)CC(Sc3n[nH]c(-c4ccc(C)cc4)n3)C2=O)cc1 (centres undefined) -5.7%
CCC(C)(C)NC(=O)CN(C(=O)CCC(=O)Nc1cc(C)ccn1)c1ccc2c(c1)OCCO2 -6%
C[C@@H](O)c1nc2ccccc2n1N -1.1%
Cc1ccccc1C1=NC(C(F)(F)F)(C(F)(F)F)c2c(n(-c3ccc(F)cc3)c(=O)[nH]c2=O)N1 -3.5%
CCCC(=O)NC(=S)Nc1ccc(CN2CCOCC2)cc1 -4.1%
Oc1c(Br)cccc1/C=N/Nc1c(F)c(F)c(F)c(F)c1F 4.6%
CCCCC(CC)CNC(=O)CCCCn1c(=O)[nH]c2ccsc2c1=O (centres undefined) -0.9%
Cc1ccc2[nH]c(=O)c(CN(CC3COCCO3)C(=O)Nc3ccccc3C)cc2c1 (centres undefined) -4.6%
COc1ccc([N+](=O)[O-])cc1NC(=O)CC1SC(=Nc2cccc(C)c2C)N(/N=C(\C)c2ccc(C)cc2)C1=O (centres undefined) -3.9%
CCc1nnc(NC(=O)CCCSc2nc3ccccc3[nH]2)s1 -4.4%
COc1ccc(OC)c(S(=O)(=O)NCCC(C)C)c1 -7.1%
N#Cc1c(NC(=O)CCCl)sc2c1CCCCC2 0.1%
COC(=O)C(C(=O)Nc1cccc(Cl)c1C)C1CCCC1 (centres undefined) -6.6%
Nc1nnnn1CC(=O)N/N=C/c1ccc(-c2cccc(Cl)c2)o1 -2.3%
Cc1ccc(C)c(NS(=O)(=O)c2ccc(OCC(=O)NCc3cccnc3)cc2)c1 3.1%
NNC(=O)COc1ccc(C2SCCS2)cc1 -6.7%
O=C(COc1ccccc1)Nc1ccc(N2CCN(C(=O)c3cccs3)CC2)cc1 -2.1%
CC(C)OC(=O)Cn1nc(C(F)(F)F)c2c1CCCC2 -1.6%
Cc1cc(=O)oc2c1c(C)nn2-c1ccc(Cl)cc1 -6.1%
O=C(Nc1ccc(N2CCN(C(=O)c3cccs3)CC2)cc1)c1cccnc1Cl -2.2%
NS(=O)(=O)c1ccc(CCNC(=O)c2ccc(Cl)cc2[N+](=O)[O-])cc1 5.9%
Cc1[nH][nH]c(=O)c1C(c1ccc2c(c1)OCO2)c1c(C)[nH][nH]c1=O 44%
CN(C)c1ccc(/C=N/Nc2cc(N3CCOCC3)nc(N3CCOCC3)n2)cc1 -5.4%
Cc1cc(-c2n[nH]c(=S)n2-c2ccc(C)c(C)c2)no1 -3%
O=C1OC(OC(=O)c2ccccc2Br)C(N2CCOCC2)=C1Cl (centres undefined) 4.1%
O=C(O)c1ccc(NS(=O)(=O)c2ccc3c(c2)C(=O)c2cc(S(=O)(=O)Nc4ccc(C(=O)O)cc4)ccc2-3)cc1 2.8%
Cc1ccc(S(=O)(=O)N(C)C)cc1NC(=O)COC(=O)C1COc2ccccc2O1 (centres undefined) -3.2%
CC(C)(C)NC(=O)CN(C(=O)c1ccc(Cl)nc1)c1cccc2ccccc12 -2.9%
O=C(Oc1c(-c2ccco2)oc2ccccc2c1=O)c1cccnc1 -3.4%
Cc1cc(C(=O)COC(=O)CNC(=O)c2ccc(F)cc2)c(C)n1Cc1ccco1 1.3%
Cc1cc(C)n(-c2ccc3nncn3n2)n1 -4%
Cc1ccc(-c2nc(-c3cccnc3)sc2CC(=O)Nc2ccc(C)c(Cl)c2)cc1 -1.4%
CN(C)S(=O)(=O)c1ccc(N2CCCC2=O)c([N+](=O)[O-])c1 -2.1%
C=CCn1c(SCCOc2ccc(OC)cc2)nnc1C(NC(=O)c1ccc(OC)cc1)C(C)C (centres undefined) -3.4%
COc1ccc(C2CC(c3ccccc3)=NN2C(=O)c2ccc(Cl)c([N+](=O)[O-])c2)cc1 (centres undefined) 0.4%
O=C(N/N=C/c1ccc([N+](=O)[O-])cc1)C(=O)N1CCCC1 1.8%
COc1cc(C2OC(c3cc(OC)c(OC)c(OC)c3)C(C)C2C)cc(OC)c1OC (centres undefined) -2.4%
O=C(/C=C/c1ccc(F)cc1)NC(=S)NNC(=O)c1cccnc1 -2.2%
Cc1cc(C)c(NC(=O)c2oc3ccccc3c2COc2ccccc2)c(C)c1 0.7%
CC(CCc1ccccc1)NCC(O)c1cccc([N+](=O)[O-])c1 (centres undefined) -4.1%
Cc1ccc(CN2CCN(/N=C/c3ccco3)CC2)c(C)c1 -2%
Cc1ccc(NC(=O)c2sccc2C)cc1[N+](=O)[O-] 0.9%
COc1ccc(C)cc1NC(=O)C(Sc1ccccc1)c1ccccc1 (centres undefined) -3%
Cc1ccc(OCC(=O)NC(C)c2ccccc2)c([N+](=O)[O-])n1 (centres undefined) -1.6%
COC(=O)c1nn(-c2cccc(Cl)c2)ccc1=O -8.9%
Cc1ccc(OCc2n[nH]c(=S)n2-c2ccccc2)cc1 -3.4%
O=C(c1cc(Cl)cc(Cl)c1)N1CCC(=O)N(C(COCc2ccccc2)Cc2ccccc2)CC1 (centres undefined) -3.9%
S=C(NCCc1ccccc1)NCC1CCCO1 (centres undefined) -0.7%
CN(C)c1nccc(NCc2ccccc2)c1C#N 0.6%
O=C(O)c1ccccc1-c1ccccc1C(=O)NCc1cccnc1 3.5%
O=C(NCCN1C(=O)S/C(=C\c2cccnc2)C1=O)c1cccc(OC(F)F)c1 -0.3%
COc1ccc(CCNC2=C(Cl)C(=O)N(Cc3ccccc3)C2=O)cc1OC 0.7%
O=C(/C=C/c1ccccc1Cl)Nc1ccc(S(=O)(=O)Nc2ncccn2)cc1 -0.8%
Cc1cccc(N2CCN(c3ccc(NC(=O)/C=C\C(=O)O)cc3)CC2)c1 -4.5%
O=C(Nc1cccc(Cl)c1)c1cc([N+](=O)[O-])ccc1N1CCN(CCO)CC1 2.5%
COc1ccc(Cl)cc1N(CC(=O)N1CCCCC1)S(C)(=O)=O -2.8%
COc1ccc(F)cc1C(=O)C1CCCN(C(=O)CCc2ccccn2)C1 (centres undefined) 0.9%
Cn1c(=N)n(CC(O)c2cccs2)c2ccccc21 (centres undefined) -2%
